Reference: PubChem BioAssay (NCI)
Compounds without any hit were thinned out: in the full panel of roughly 79,000, 15% have a hit. Values without a mark were called inactive. The source made the active and inactive calls. Cut-off read from the data, not from the text of the source: active = growth inhibition above about 70%; inactive = the rest.

Experiments:
[1] = NCI Yeast Anticancer Drug Screen. Data for the rad50 strain (AID 155);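 note: 0% = growth of vehicle-only cultures of the same strain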; settings: S. cerevisiae rad50 strain growth inhibition; at 50.0 µM; stronger effect = higher value
Procedure, shortened: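 A DNA repair-deficient yeast mutant serves as the test organism; compound-induced growth inhibition is calculated against vehicle-treated cells.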

[2] = NCI Yeast Anticancer Drug Screen. Data for the mec2-1 strain (AID 157); settings: S. cerevisiae mec2-1 strain, at 50.0 µM, stronger effect = higher value
Procedure, shortened: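 Mutant yeast (mec2-1) grown with compound; growth inhibition relative to vehicle control reported.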

[3] = NCI Yeast Anticancer Drug Screen. Data for the sgs1 mgt1 strain (AID 161);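 note: 0% = growth of cultures given vehicle only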; settings: S. cerevisiae sgs1 mgt1 strain, at 50.0 µM, stronger effect = higher value
Procedure, shortened: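 Percent growth inhibition was derived by comparing compound-exposed mutant yeast with vehicle-exposed cultures. The strain carries alterations in DNA damage repair.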

[4] = NCI Yeast Anticancer Drug Screen. Data for the cln2 rad14 strain (AID 165);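 note: 0% = growth equal to vehicle treated cultures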; settings: S. cerevisiae cln2 rad14 strain, at 50.0 µM, stronger effect = higher value
Procedure, shortened: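 Readout is yeast growth inhibition versus vehicle-treated controls, using a strain with cln2 and rad14 alterations exposed to compound.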

[5] = NCI Yeast Anticancer Drug Screen. Data for the bub3 strain (AID 167); settings: S. cerevisiae bub3 mutant strain, at 50.0 µM, stronger effect = higher value
Procedure, shortened: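 Inhibition values come from growth of compound-treated mutant yeast normalised to vehicle-treated controls.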

[6] = NCI Yeast Anticancer Drug Screen. Data for the mlh1 rad18 strain (AID 175); settings: S. cerevisiae mlh1 rad18 strain growth inhibition; at 50.0 µM; stronger effect = higher value
Procedure, shortened: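 Genetically defined yeast (DNA repair-deficient) exposed to compounds; growth inhibition determined relative to vehicle.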

Row | Compound | growth inhibition [1] | growth inhibition [2] | growth inhibition [3] | growth inhibition [4] | growth inhibition [5] | growth inhibition [6]
1 | COc1ccc(C2OCC(c3ccccc3)O2)cc1 (stereo unspecified) | -13.4% | -7.65% | -18.5% | -37% | 3.15% | -29.1%
2 | COC(=O)CCC(=O)c1cc(OC)c2cc3ccccc3cc2c1OC | 9.2% | -10.4% | -2.55% | 5.75% | -17.4% | -15.6%
3 | Cc1ccc(Nc2ccc(Nc3ccc(C)cc3)c3c2C(=O)c2ccccc2C3=O)cc1 | -1.05% | -16.9% | -4.15% | 5% | -8.2% | -4.45%
4 | CCCC(=O)OC1C=C2N3C(=O)C4CC56C(=CC(OC(C)=O)C7OC75)N4C(=O)C3CC26C2OC12 (stereo unspecified) | 83.3% (active) | 84.2% (active) | 89.7% (active) | 78.8% (active) | 76.3% (active) | 85.2% (active)
5 | CNc1ccccc1C | 37.6% | -15.4% | -8.1% | -82.1% | 18.9% | 23%
6 | CC(O)C(C)(C)[N+](=O)[O-] (stereo unspecified) | 0.45% | -1.55% | -7% | -4.25% | 2.8% | 1.75%
7 | N#CC(c1ccccc1)c1ccccn1 (stereo unspecified) | 5.9% | 8.35% | 8.75% | -9.2% | 5.5% | 2.75%
8 | O=NNc1ccc(SSc2ccc(NN=O)cc2)cc1 | 39.8% | 9.5% | 22.9% | 44.9% | 8.05% | 31.1%
9 | Cc1cccc(N=N/C(=N\NC(=O)c2cc(Cl)ccc2O)c2ccc(N(CCC#N)CCC#N)cc2C)c1 | 13.7% | -1% | 19.7% | 1.8% | 13.8% | -79.6%
10 | CCN(CC)Cc1ncccc1O | 8.5% | -15.8% | -22.4% | -2.25% | -5.8% | 16.1%
11 | COc1n[nH]c(N)n1 | 8.3% | 12.8% | 3.8% | 22.8% | 25.6% | 20.2%
12 | COc1c(O)c(/C=C/C(=O)NN)cc2ccoc12 | -4.75% | -10.3% | -25.1% | -16.5% | 15.8% | -23.9%
13 | C/C=C1\OC(n2cnc3c(N)ncnc32)C(O)C1O (stereo unspecified) | -0.3% | -11.8% | -14.9% | 2.5% | -16.2% | -1.8%
14 | COc1cc(O)c(C(=O)CC(C)=O)c(OC)c1 | -14.9% | -14.8% | -3.7% | -0.9% | 10.9% | -11.7%
15 | CCCOc1cc2c(cc1C(C)c1ccc(OCC)cc1)OCO2 (stereo unspecified) | 36% | -25.8% | -9.3% | 0.9% | -26.8% | -49.8%
16 | COc1ccc2c(c1)OC[C@@H]1c3cc(NS(=O)(=O)c4ccccc4)cc(OC)c3O[C@H]21 | 10.9% | 32.5% | 47.8% | 30.3% | 58.8% | 52.6%
17 | Cc1cnc(Sc2ncccn2)c([N+](=O)[O-])c1 | -7.05% | -15% | -2.1% | -28.4% | -31.1% | -17.9%
18 | Nc1ccc(C(=O)O)cc1[N+](=O)[O-] | -0.85% | -4.65% | -3.7% | -14.6% | 2.15% | -1.5%

Row | Compound | growth inhibition [1] | growth inhibition [2] | growth inhibition [3] | growth inhibition [4] | growth inhibition [5] | growth inhibition [6]
19 | O=C(Nc1ccc([N+](=O)[O-])cc1)N(c1ccccc1)c1cc(N2CCOCC2)ccn1 | 40.7% | 16.6% | 9.1% | 13.8% | 5.8% | 34.9%
20 | O=C(NC(=O)c1ccccc1)OC(c1ccccc1)C1CO1 (stereo unspecified) | -0.7% | 9.65% | 11.4% | 8.55% | -34.1% | 18.8%
21 | O=C1OC(=O)C2C1C1c3ccccc3C2(O)c2ccccc21 (stereo unspecified) | -1.8% | -17.9% | 0.2% | 2.95% | 6.1% | -0.6%
22 | Cc1cc(N(CCC#N)CCC#N)ccc1/C(N=Nc1ccc(Cl)cc1)=N\NC(=O)c1cc(Cl)ccc1O | -16.6% | -16.1% | -31.1% | -20.2% | -29.6% | -59.5%
23 | Nc1ccc([N+](=O)[O-])c(F)c1 | -6.05% | -6.8% | -3.25% | -11.8% | 10.1% | 9.15%
24 | CCCCCCCCCCCCCCCCCCOCCOCCOCCOCCO | -21.7% | -10.3% | -23.5% | -43.5% | -3.25% | -19.5%
25 | CN(C)c1nc(Cl)c2c(-c3ccccc3)c(-c3ccccc3)oc2n1 | -0.6% | 3% | 10.5% | 16.1% | 24.6% | -25.1%
26 | CCCCCCCCCCCCCCCCCCNC1=C(C)C(=O)C(NCCCCCCCCCCCCCCCCCC)=C(OCC)C1=O | 2.7% | -2.95% | -0.85% | -10.8% | -1.2% | -9.5%
27 | Cc1cnc(N/N=C/c2c(CO)cnc(C)c2O)s1 | 20.6% | 9.85% | 7.25% | 11.6% | 2.75% | 23.6%
28 | CC(=O)OCC1OC(OCC[N+](C)(C)C)C(OC(C)=O)C(OC(C)=O)C1OC(C)=O (stereo unspecified) | -1.65% | 14.9% | -15.6% | -2.4% | -7.35% | 15.3%
29 | O=c1c(Cl)c(Cl)cnn1-c1ccc([N+](=O)[O-])cc1[N+](=O)[O-] | 5.7% | 6.7% | 3.05% | -4.25% | -0.65% | 5.75%
30 | CCC(=O)/C=C/c1ccc(Cl)cc1 | 10.7% | 8% | 7.75% | -25.6% | -14.7% | 11.3%
31 | CN(C)S(=O)(=O)c1nc2nc[nH]c(=O)c2[nH]1 | -3.2% | -20.4% | -3.8% | -15.9% | -8.55% | -22.9%
32 | O=[N+]([O-])c1ccc2c(ccn2C2OCC(O)C(O)C2O)c1 (stereo unspecified) | 5.7% | 13.6% | 8.7% | -3.55% | 18.1% | -2.7%
33 | C=C(Br)CNC(=O)Nc1ccc(Cl)c(Cl)c1 | -0.3% | 16.1% | 21.4% | 5.7% | 22.6% | -86.2%
34 | C/C=C/C(=O)N(CC)c1ccccc1 | 37.2% | -2.25% | 10.8% | -8.35% | 2.9% | 33.8%
35 | O=[N+]([O-])c1ccc(N/N=C2\C=C(c3ccccc3)C(c3ccccc3)C2)c([N+](=O)[O-])c1 (stereo unspecified) | -36.3% | 8.95% | -9.25% | 23.1% | 96.8% (active) | -14.2%
36 | S=C(NCc1cccnc1)Nc1ccc(Cl)c(Cl)c1 | 26.8% | 13.3% | 27.9% | 5.85% | 27.6% | 13.7%
